Experimental data from PMC4552634, “A New Set of Chemical Starting Points with Plasmodium falciparum Transmission-Blocking Potential for Antimalarial Drug Discovery” (PLoS ONE, 2015).
Where two headings read alike, the source gives them in different places. Screen size: about 13,000 compounds; about 3,200 (25%) showed an effect of 50% or more. Some of the results follow.

System: P. falciparum stage V gametocytes
Parameters: BacTiter-Glo ATP luminescence viability of purified stage V gametocytes in 384-well plates, per cent inhibition versus DMSO
Conditions: 48 h, 5 µM, inhibitor

SMILES	% Inhibition [%]	% Inhibition (% Inhibition) [%]
CCCCn1c(C(C)Oc2ccc(Cl)cc2Cl)nc2cc(S(N)(=O)=O)ccc21 (stereo not shown) [TCMDC-125564]	8.97	–
Cc1cccc(C(=O)Nc2ccnc(N(C)CCCN(C)Cc3cccc(C#N)c3)c2)c1 [TCMDC-134968]	26.78	–
N#Cc1cccc(NC(=O)NC2CCN(CCCCCNC(=O)C3CC3c3ccc(Cl)c(Cl)c3)CC2)c1 (stereo not drawn) [TCMDC-136250]	5.084	–
Cn1nc2ccc3ccccc3c2nc1=N [TCMDC-131260]	93.18	–
CCOc1c(N2CCN(CCCCNC(=O)c3ccc(NC(=O)c4ccc(Cl)cc4)cc3)CC2)ccc2ccccc12 [TCMDC-138522]	6.305	–
O=C(Nc1ccon1)c1cc(-c2cccnc2)nc2ccc(Br)cc12 [TCMDC-125217]	-5.67	–
O=C(NC1CCCC1)c1ccc(N2CCC(NCc3cccc(C(F)(F)F)c3)CC2)cc1 [TCMDC-124644]	-9.577	–
C=C(C)C1CC=C(CN2CCC(N3CCc4cc(NC(=O)c5cc(C)on5)ccc43)C2)CC1 (stereo not shown) [TCMDC-135089]	10.83	–
CS(=O)(=O)c1ccc(-c2cncc(Nc3cccc([N+](=O)[O-])c3)c2)cc1 [TCMDC-136669]	44.65	–
COc1cccc(NC(=O)c2cc([N+](=O)[O-])ccc2NC(=O)CN2CCc3ccccc3C2)c1 [TCMDC-123678]	69.57	–
CN(C)CCn1cc(C(=O)c2cc(Cl)ccc2O)cc1-c1nc2ccccc2c(=O)[nH]1 [TCMDC-125021]	-20.22	–
CCOc1cc(C)ccc1C1CCN(CCCCNC(=O)c2ccc(-c3ccc(C(F)(F)F)cn3)cc2)CC1 [TCMDC-138535]	16.24	–
CCN(CC)CCN(Cc1ccc(-c2ccc(C(F)(F)F)cc2)cc1)C(=O)Cn1c(CCc2cc(F)c(F)cc2F)nc(=O)c2ccccc21 [TCMDC-140949]	56.5	–
Cc1nc2c(s1)c(=O)cc(CCc1cccc(F)c1F)n2CC(=O)N(Cc1ccc(-c2ccc(C(F)(F)F)cc2)cc1)C1CCN(C(C)C)CC1 [TCMDC-141264]	113.7	–
COc1ccc2nccc([C@@H](O)CN3CCC(NC(=O)CCC(=O)c4cc(C(C)(C)C)ccc4OC)CC3)c2c1 [TCMDC-141108]	21.12	–
COc1ccc(C(=O)Nc2ccc3nc(N4CCCCC4)cc(C)c3c2)cc1OC [TCMDC-124422]	4.122	–
COc1ccc2nccc([C@@H](O)CN3CCC(NC(=O)/C=C/c4cccc(-c5ccccc5)c4)CC3)c2c1 [TCMDC-141043]	-22.17	–
CCOC(=O)c1ccc2nc(-c3ccc(C(=O)NCc4ccc(C(C)(C)C)cc4)cc3)[nH]c2c1 [TCMDC-140576]	-8.95	–
c1ccc2[nH]c(CN(Cc3nc4ccccc4[nH]3)Cc3nc4ccccc4[nH]3)nc2c1 [TCMDC-124132]	-49.22	–
COc1cc(OC)cc(-c2nn(-c3ccc([N+](=O)[O-])cc3Cl)c(=S)n2CC2CCCO2)c1 (stereo not drawn) [TCMDC-135129]	88.54	–
COC(=O)c1cccc(CNCc2cccc(-c3ccc(-c4nc5cc(C(F)(F)F)ccc5[nH]4)cc3)c2)c1.O=C(O)C(F)(F)F [TCMDC-132955]	-38.35	–
O=C(NCCc1ccccc1)N(Cc1cccc(-c2ccc(CNCCc3ccccc3)cc2)c1)C1CCN(Cc2ccccc2)CC1 [TCMDC-140617]	94.88	–
CN(C)c1ccc(-c2csc(C(=O)NCC3CCN(CCC(C)(C)C)C3)c2)cc1 (stereo not shown) [TCMDC-134427]	60.6	–
Cc1cc(-c2nc3cncc(-c4cccc(CN5CCCC5Cc5cccnc5)c4)c3n2C)nn1C (stereo not shown) [TCMDC-135046]	-7.326	–

SMILES	% Inhibition [%]	% Inhibition (% Inhibition) [%]
O=C(CCCCCNC(=O)c1ccc(O)c(-c2cccc(C(F)(F)F)c2)c1)NCCN1CCCCC1 [TCMDC-140814]	-2.677	–
O=C(Nc1nc(-c2ccccn2)cs1)c1ccccc1COc1ccccc1 [TCMDC-125336]	64.14	–
Cc1ccc(C(=O)NC2CC2)cc1-c1ccc2c(cnn2S(=O)(=O)c2ccc(F)cc2)c1 [TCMDC-138772]	31.89	–
CCOc1cc(C(=O)NC2CCN(Cc3ccccc3)CC2)ccc1-c1nc2cc(Cl)c(F)cc2[nH]1 [TCMDC-140096]	-27.97	–
Oc1cccc(Nc2ccnc3cc(-c4ccncc4)ccc23)c1 [TCMDC-138292]	8.476	–
O=c1cc(NCCC(CNCc2cc3ccccc3o2)NCc2cc(Br)cc(Br)c2)[nH]c2ccccc12 (stereo not shown) [TCMDC-140345]	70.19	–
O=C(Nc1ccc(OC2CCN(Cc3ccc(F)cc3)CC2)cc1)c1cccs1 [TCMDC-133741]	27.9	–
CC(C)(C)OC(=O)[C@H](CC(N)=O)NC(=O)c1ccc(-c2ccc(-c3nc4cc(C(F)(F)F)ccc4[nH]3)s2)cc1 [TCMDC-132340]	-23.75	–
CC(C)Nc1nc(NCCc2cnc[nH]2)nc(NCc2ccc(Cl)c(Cl)c2)n1 [TCMDC-139747]	6.944	–
S=C(NCCc1ccc(Cl)cc1)NC1CCC(CN2CCC(c3c[nH]c4ccccc34)CC2)CC1 (stereo not shown) [TCMDC-140201]	–	56.68
N=C(N)c1cccc(-c2cc(-c3cccc(C(=N)N)c3)on2)c1 [TCMDC-137789]	11.2	–
Cc1cccc2nc(-c3cccc(-c4cccc(CNCCc5cccn5C)c4)c3)[nH]c12.O=C(O)C(F)(F)F [TCMDC-132685]	-19.68	–
NC(=O)c1sc(-n2cnc3ccc(OCC4CCNCC4)cc32)cc1OCc1ccccc1C(F)(F)F [TCMDC-135173]	107	–
c1cncc(Oc2ccc(Nc3ccnc4cc(-c5cccc(CNCCN6CCOCC6)c5)ccc34)cc2)c1 [TCMDC-138492]	84.98	–
Cc1cccc2[nH]c(-c3cccc(-c4ccc(NC(=O)Nc5ccc6c(c5)OCO6)cc4)c3)nc12 [TCMDC-133163]	-27.37	–
COC(=O)c1cccc(N2CCN(CCCNC(=O)/C(=C/C=C/c3cc4cc(Cl)c(Cl)cc4[nH]3)OC)CC2)c1 [TCMDC-139338]	20.82	–
COc1ccccc1N1CCN(C(C(=O)NCc2cccc(F)c2)c2ccc(C)cc2)CC1 (stereo not shown) [TCMDC-135502]	14.65	–
COCCNCc1ccc(-c2ccc(CNc3ccc4ncccc4c3)cc2)cc1 [TCMDC-140723]	92.65	–
Cc1cc(N2CCCC2)nc(Nc2ccc(NC(=O)c3ccc(Br)o3)cc2)n1 [TCMDC-124708]	-0.4475	–
CN(C)c1ccnc2ccc(NC(=O)Nc3ccnc4ccccc34)cc12 [TCMDC-139749]	70.09	–
Cc1c(Cc2ccccc2)c(=O)oc2c(C)c3c(cc12)CN(CC(C)c1ccccc1)CO3 (stereo not shown) [TCMDC-125127]	34.31	–
COc1ccc2nccc([C@@H](O)CN3CCC(NCc4ccc5nnsc5c4)CC3)c2c1 [TCMDC-140923]	19.95	–
COc1cccc(CC(=O)N2CCC(n3c(C)nc4ccc(C)cc43)CC2)c1 [TCMDC-124791]	93.69	–
O=C(c1cccc(-c2cccc(-c3nc4cc(F)ccc4[nH]3)c2)c1)N1CCCCC1CN1CCC(O)C1 (stereo not shown) [TCMDC-132350]	0.1683	–

SMILES	% Inhibition [%]	% Inhibition (% Inhibition) [%]
COCCNCc1ncsc1-c1ccc2c(Nc3cc(O)ccc3C)ccnc2c1 [TCMDC-138465]	-33.69	–
Nc1nc(N)c2c(ccc3c2ccn3Cc2ccc(-c3ccccc3)cc2)n1 [TCMDC-137813]	115.8	–
O=C(O)C(F)(F)F.c1cc(CN2CCN(c3ccncc3)CC2)cc(-c2ccc(-c3nc4ccccc4[nH]3)s2)c1 [TCMDC-132909]	11.83	–
COc1ccc2nccc([C@@H](O)CN3CCC(NCc4cc5ccccc5[nH]4)CC3)c2n1 [TCMDC-140670]	14.92	–
O=C(Nc1ccc(S(=O)(=O)N2CCCC2)cc1)c1cc(-c2cccnc2)nc2ccc(Cl)cc12 [TCMDC-124359]	-22.21	–
CC(C)NCc1cccc(-c2ccc(NC(=O)c3cccc(C#N)c3)cc2)c1 [TCMDC-132672]	-57.78	–
CCCCn1c(N)c(N(Cc2ccco2)C(=O)C=Cc2cc(OC)c3c(c2)OCCO3)c(=O)[nH]c1=O [TCMDC-125328]	-14	–
COc1ccccc1CCNc1nc(C)cc(N[C@@H](CC(C)C)C(=O)Nc2ccccc2)n1 [TCMDC-134808]	19.68	–
N#Cc1ccc2c(c1)CCN(CCC1CCC(NC(=O)Nc3ccnc4ccccc34)CC1)C2 (stereo not shown) [TCMDC-139289]	-21.63	–
CC(Cc1ccc(NC(=O)[C@@H](C)NCCc2cccc(Cl)c2)cc1)NCCc1cccc(Cl)c1 (stereo partly shown) [TCMDC-139831]	101.6	–
C=CCc1cccc(OC)c1OCCCON1C(N)=NC(N)=NC1(C)C [TCMDC-131337]	-10.44	–
O=S(=O)(Nc1cc2c(cc1OCc1ccccc1)CCN(C1CCC1)CC2)c1ccc(-c2ccc(Cl)cc2)cc1 [TCMDC-136027]	-11.35	–
S=C(NCCc1ccc(Cl)cc1)NC1CCC(CN2CCC(c3c[nH]c4ccccc34)CC2)CC1 (stereo not shown) [TCMDC-140183]	–	98.47
Cc1ccc(CNC(=O)[C@H](CC(C)C)Nc2cc(C)nc(NCC3CCCCC3)n2)cc1 [TCMDC-134918]	-23.99	–
Cc1ccc(Cc2c(N)nc3nc(N)nc(N)c3c2C)cc1 [TCMDC-138063]	9.056	–
Cc1ccc2c(=O)n(C)c(=O)n(C)c2n1 [TCMDC-123937]	60.67	–
COc1c(CNCCCCCCNCc2cc(Cl)c3ccccc3c2OC)cc(Cl)c2ccccc12 [TCMDC-137958]	32.17	–
Cn1cc(CN2CCCC(COC(c3ccc(F)cc3)c3ccc(F)cc3)C2)cn1 (stereo not drawn) [TCMDC-136043]	-3.69	–
COc1ccc(CNC2CCN(c3ccc(NC(=O)c4cccc(Cl)c4)cc3)CC2)cc1OC [TCMDC-124658]	-12.9	–
CC(C)(C)CCOC(=O)N1CCc2c(cc(O)c(O)c2Cl)C(c2ccc(O)cc2)C1 (stereo not drawn) [TCMDC-141981]	-77.14	–
Cc1c(C(=O)N(C)C)sc2c1c(=O)n(Cc1ccccc1)c(=O)n2CC(=O)Nc1ccccc1F [TCMDC-125279]	4.453	–
O=C(Nc1ccccc1)N(Cc1ccccc1-c1cccc(CNCc2ccc3c(c2)OCO3)c1)C1CCN(Cc2ccccc2)CC1 [TCMDC-140582]	47.74	–
